TLR4-MyD88 BLA – inhibitors of TLR4-MyD88 association in cells, primary screen, cell-based, HeLa CL3-4, BLA complementation, FRET ratio; Toll-like receptor 4 (Homo sapiens) + Myeloid differentiation primary response protein …; HeLa CL3-4 TLR4/MyD88 BLA complementation; inhibition, % at 8.4 µM; 200,000 compounds, 0.18% hits; in the data active = inhibition above about 25%;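 note: 0% = vehicle and 100% = reference inhibitor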
Exocytosis inh – LAMP-1 surface exposure blockers, TALL-104 cells – cell-based, flow cytometry, MLPCN library, primary screen; inhibition, % at 10 µM; TALL-104 LAMP-1 surface exposure; cells stimulated with thapsigargin and PMA; 360,000 compounds, 0.66% hits;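 active = inhibition above about 55%, limit read from the data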
TLR9-MyD88 inh – inhibitors of TLR9-MyD88 association in cells, primary screen, cell-based, CHO, BLA complementation, fluorescence; Toll-like receptor 9 (Homo sapiens) + Myeloid differentiation primary response protein …; CCF4 FRET ratio; 340,000 compounds, 0.21% hits; inhibition, % at 4.98 µM;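 active = inhibition above the mean over all tested compounds plus 3 SD, cut at about 21% in these data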;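 note: 0% = DMSO only wells and 100% = clavulanate BLA inhibitor control wells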
Target sequence (Q99836 whole entry, looked up): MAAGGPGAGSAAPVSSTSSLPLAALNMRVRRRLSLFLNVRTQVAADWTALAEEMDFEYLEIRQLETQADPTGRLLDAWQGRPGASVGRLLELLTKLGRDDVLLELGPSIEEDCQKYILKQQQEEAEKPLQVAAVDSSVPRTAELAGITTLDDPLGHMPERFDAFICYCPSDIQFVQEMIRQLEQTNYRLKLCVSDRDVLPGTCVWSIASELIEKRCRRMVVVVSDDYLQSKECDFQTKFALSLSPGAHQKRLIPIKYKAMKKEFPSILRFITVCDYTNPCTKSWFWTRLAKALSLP
Target sequence (Q9NR96 whole entry, looked up): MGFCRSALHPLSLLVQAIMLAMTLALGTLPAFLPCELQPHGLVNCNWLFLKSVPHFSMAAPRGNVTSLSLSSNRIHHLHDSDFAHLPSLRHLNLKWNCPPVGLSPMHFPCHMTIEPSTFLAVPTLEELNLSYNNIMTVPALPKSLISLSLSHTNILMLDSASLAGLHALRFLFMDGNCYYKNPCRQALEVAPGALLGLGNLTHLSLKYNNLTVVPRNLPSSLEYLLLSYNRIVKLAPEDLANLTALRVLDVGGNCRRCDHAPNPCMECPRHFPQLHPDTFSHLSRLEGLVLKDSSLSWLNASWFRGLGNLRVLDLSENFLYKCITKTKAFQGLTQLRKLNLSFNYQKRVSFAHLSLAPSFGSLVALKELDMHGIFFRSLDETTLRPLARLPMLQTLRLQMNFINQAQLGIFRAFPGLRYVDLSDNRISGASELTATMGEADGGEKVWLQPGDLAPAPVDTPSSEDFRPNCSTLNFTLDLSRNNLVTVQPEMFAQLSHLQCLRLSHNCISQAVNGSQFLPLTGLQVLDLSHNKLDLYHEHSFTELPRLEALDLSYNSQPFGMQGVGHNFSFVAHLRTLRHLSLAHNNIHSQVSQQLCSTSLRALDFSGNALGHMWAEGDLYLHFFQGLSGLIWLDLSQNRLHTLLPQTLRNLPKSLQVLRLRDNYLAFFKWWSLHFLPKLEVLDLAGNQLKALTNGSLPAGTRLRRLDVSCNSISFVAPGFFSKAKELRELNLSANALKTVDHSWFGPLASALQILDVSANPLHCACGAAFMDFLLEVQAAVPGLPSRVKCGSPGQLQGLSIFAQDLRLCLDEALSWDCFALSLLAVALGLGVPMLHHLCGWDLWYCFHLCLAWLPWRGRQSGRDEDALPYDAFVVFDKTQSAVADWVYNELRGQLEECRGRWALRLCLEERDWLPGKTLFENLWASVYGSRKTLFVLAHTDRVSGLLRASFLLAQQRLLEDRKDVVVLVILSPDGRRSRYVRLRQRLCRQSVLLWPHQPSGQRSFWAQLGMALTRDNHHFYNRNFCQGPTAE
B2AR ag – beta2AR agonists driving receptor internalization, primary screen, cell-based, FAP fluorogen, flow cytometry. Beta-2 adrenergic receptor (Homo sapiens), P07550. Am2.2-beta2AR cells. response, % (no concentration beside the values). 340,000 compounds, 0.43% hits. AID 504454, 2011;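 active = response above a set limit, near 3 SD of response in nonfluorescent compounds, cut at about 42% in these data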
NOD2-RIPK2 inh – NOD2-RIPK2 binding disruptors in cells, primary screen, fluorescence, CHO cells, BLA complementation | CCF4 ratio | inhibition, % at 4.98 µM | 360,000 compounds, 0.38% hits | AID 624267, 2012; in the data active = inhibition above about 21%;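 note: 0% = vehicle only and 100% = reference blocker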
ABHD5-PLIN5 inh – ABHD5-PLIN5 interaction inhibitors, primary screen, cell lysate, split luciferase complementation, luminescence; 360,000 compounds, 0.78% hits; Split G. princeps luciferase complementation, 4 h; inhibition, % at 4 µM;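 active = inhibition above the mean inhibition across every tested compound plus 3 SD, cut at about 22% in these data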;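 note: 0% = DMSO only wells and the 100% control is not disclosed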
TLR4 MyD88 cnf – TLR4-MyD88 association inhibitors, retest, confirmation, cell-based, HeLa CL3-4, BLA complementation, FRET ratio | AID 941, 2007 | CCF4 FRET ratio | shares compounds with TLR4-MyD88 BLA | 350 compounds, 50% hits | inhibition, % at 8.4 µM;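 active = mean inhibition across three repeat runs above about 25% carried over from the earlier screen, limit read from the data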;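 note: plate controls were DMSO only for no effect and clavulanic acid blocking BLA at full dose for full effect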
BLA inhibitor ct – counter-screen for TLR4-MyD88 inhibitors: beta-lactamase reporter inhibitors; inhibition, % at 8.4 µM; shares compounds with TLR4-MyD88 BLA; AID 1237; HeLa BLA reporter, CCF4 FRET ratio; 350 compounds, 63% hits;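 active = mean inhibition over three repeats above about 26% taken from the earlier screen, limit read from the data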;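 note: HeLa cells stably expressing beta-lactamase reporter as counterscreen for TLR4-MyD88 inhibitors; 0% = DMSO and 100% = clavulanic acid full inhibition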
An asterisk follows results filed as active. Most compounds without a hit are left out; they make up all but 2% or so of the library.

Cc1ccc2nc(-c3ccccc3)c(Cc3ccccc3C(F)(F)F)n2c1 was read as Exocytosis inh -7, NOD2-RIPK2 inh -3 and ABHD5-PLIN5 inh -15.
Screening Oc1ccc2ccccc2c1/C=N/Nc1nnc(-c2ncc[nH]2)c2ccccc12 returned TLR4-MyD88 BLA 33*, Exocytosis inh 0, TLR9-MyD88 inh -6, B2AR ag 10, NOD2-RIPK2 inh 1, ABHD5-PLIN5 inh 5, TLR4 MyD88 cnf 22 and BLA inhibitor ct 50*.
O=C(Cn1ncc(Cl)c(Cl)c1=O)N1CCc2ccccc21 was read as TLR4-MyD88 BLA 27*, Exocytosis inh 0, TLR9-MyD88 inh 14, B2AR ag 54*, NOD2-RIPK2 inh 21, ABHD5-PLIN5 inh 6, TLR4 MyD88 cnf 24 and BLA inhibitor ct 5.
`Cc1ccccc1C1(O)c2ccccc2-c2ccccc21` gave Exocytosis inh -3, TLR9-MyD88 inh -4, NOD2-RIPK2 inh -10 and ABHD5-PLIN5 inh -3.
For CCCCCCNC(=O)C(C#N)c1nc2ccccc2nc1N1CCCC1 (configuration not stated) the results were TLR4-MyD88 BLA 38*, Exocytosis inh 0, TLR9-MyD88 inh 5, B2AR ag -3, NOD2-RIPK2 inh -15, ABHD5-PLIN5 inh -8, TLR4 MyD88 cnf 29* and BLA inhibitor ct 1.
CN(C)c1ccc(C2CC(c3ccccc3)=Nc3nc(-c4ccccc4)cn32)cc1 (configuration not stated) was read as TLR4-MyD88 BLA 25*, TLR4 MyD88 cnf 4 and BLA inhibitor ct 19.
For Cc1ccc(/C=C2\CCC3=C2OC(N)=C(C#N)C3c2ccc(C)cc2)cc1 (configuration not stated) the results were TLR4-MyD88 BLA 34*, Exocytosis inh 1, TLR9-MyD88 inh 11, NOD2-RIPK2 inh 11, ABHD5-PLIN5 inh 6, TLR4 MyD88 cnf 29* and BLA inhibitor ct 66*.
`CCc1ccc(C2CC3C(CN2S(=O)(=O)c2ccc(C)cc2)C(=O)CC(c2ccc(CC)cc2)N3S(=O)(=O)c2ccc(C)cc2)cc1` (configuration not stated) gave Exocytosis inh -1, NOD2-RIPK2 inh -13 and ABHD5-PLIN5 inh -5.
Cc1ccc(S(=O)(=O)NC(C(=O)Oc2ccc3c(C(F)(F)F)cc(=O)oc3c2)c2ccccc2)cc1 (configuration not stated) was read as TLR4-MyD88 BLA 38*, Exocytosis inh 3, TLR9-MyD88 inh 3, B2AR ag -8, NOD2-RIPK2 inh 0, ABHD5-PLIN5 inh 1, TLR4 MyD88 cnf 31* and BLA inhibitor ct 62*.
`CCCCc1ccc(S(=O)(=O)NC(=O)C2(C)CCN2C(=O)CC2CC2)cc1` (configuration not stated) gave Exocytosis inh -1, NOD2-RIPK2 inh 1 and ABHD5-PLIN5 inh -4.
Screening CC(C)C(=O)N1CCCC1(C)C(=O)Nc1ccccc1 (configuration not stated) returned Exocytosis inh -9, NOD2-RIPK2 inh -12 and ABHD5-PLIN5 inh 2.
`C[C@@H]1CN([C@H](C)CO)C(=O)c2cc(Br)cnc2O[C@@H]1CN(C)C(=O)Cc1ccccc1` gave Exocytosis inh 4, TLR9-MyD88 inh -1, NOD2-RIPK2 inh -7 and ABHD5-PLIN5 inh 0.
